Laboratory results from the supplement of paper PMC7156485.

These compounds were tested on HCC1569 (assay: H1.0 immunofluorescence intensity relative to DMSO (% of DMSO); higher = stronger H1.0 induction, active = 140 or more). Details: concentration: 10 µM; 24 h.
Procedure, shortened: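 After 24 h at 37 °C with compounds at 10 µM, in triplicate, HCC1569 and TDF cells were fixed with 3.7% formaldehyde. Immunostaining used a rabbit anti-H1.0 antibody and an AlexaFluor 647 secondary, with DAPI, and six fields per well were imaged at ×10. H1.0 nuclear intensity or cell number is presented as percent of the plate control, from the median of replicates, with HCC1569 values smoothed for positional effects.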
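Further: TDF is a line of transformed human dermal fibroblasts of mesenchymal origin.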

H1.0 immunofluorescence intensity, inactive:
Br.CN(C)CCCC1(c2ccc(F)cc2)OCc2cc(C#N)ccc21 (centres undefined) [Citalopram hydrobromide] 92.5
CN1c2ccccc2C(=O)N2CCc3c([nH]c4ccccc34)C21 (centres undefined) [Evodiamine] 123
CCCCN1CCC(n2c(=O)[nH]c3ccccc32)CC1.O=C(O)C(=O)O [NS 521 oxalate] 98.3
COc1cc2c(CCNC(C)=O)c[nH]c2cc1Cl [6-Chloromelatonin] 90
O=C1Cc2c([nH]c3ccc(Br)cc23)-c2ccccc2N1 [Kenpaullone] 101
O=C1CN2Cc3c(ccc(Cl)c3Cl)NC2=N1 [Anagrelide] 98.7
O=C(O)CNC(=O)C(CS)Cc1ccccc1 (racemic) [DL-Thiorphan] 96.1
CC(C)C[C@@H](C(=O)O)c1cc(-c2ccc(C(F)(F)F)cc2)cc(-c2ccc(C(F)(F)F)cc2)c1 115
COC1(NC(=O)CSCC#N)C(=O)N2C(C(=O)[O-])=C(CSc3nnnn3C)CSC21.[Na+] (centres undefined) [Cefmetazole sodium] 89.6
